Among the data in PubChem BioAssay (NCI) are growth values, retold here.

The structures appear in SMILES notation. The panel holds about 83,000 compounds, 20% with a hit somewhere; the sample as a whole holds those more often.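 Activity criterion: percent growth below 10, measured after cells in 96-well plates were exposed to a single compound concentration for 48 hours.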 The source made the active and inactive calls.

The test system of the assay is SF-268 CNS. In words: NCI-60 one-dose screen, 48 h (100 = growth as untreated, 0 = no growth, -100 = all killed). The conditions noted are these: 10 µM unless noted.
Take `Clc1nnc2c3ccccc3ccn12`: the growth is 97.6% (inactive).
To `COc1ccc(-c2nn(C(=O)NCCN(C)C)cc2-c2ccncc2)cc1Cl` belongs 44.8% (inactive); to `CCN1C(=O)N(CC)C2C1NN=c1s/c(=C\c3ccco3)c(=O)n12` (centres undefined), 44% (inactive).
To `CC(C)N(C(=S)SSC(=S)N(C(C)C)C(C)C)C(C)C` belongs 103% (inactive); to `CC(C)=CC[C@@H]1CC2(CC=C(C)C)C(=O)C(OC3(C(=O)c4ccccc4)C(=O)C4(CC=C(C)C)C[C@@H](CC=C(C)C)C(C)(C)C(CC=C(C)C)(C4=O)C3=O)(C(=O)c3ccccc3)C(=O)C(CC=C(C)C)(C2=O)C1(C)C` (some centres undefined), 14.5% (inactive); to `CCCCCCCCCCCCCCCC1=NCCN1`, 71.3% (inactive).
Turning to `COc1cc([N+](=O)[O-])cc(OC)c1OC`, the growth is 110% (inactive).
To `NNC(=O)CSc1nc2scc(-c3ccccc3)c2c(=O)n1-c1ccccc1` belongs 85.6% (inactive); to `C=CCN(CC#N)CC=C`, 114% (inactive); to `CCOC(=O)Cn1c(-c2nonc2NC(=O)c2ccccc2F)nc2ccccc21`, 50% (inactive).
As for `CCCCCCCOc1cccc(/C=C2\N=C3SCCCN3C2=O)c1`, the figure is 103% (inactive).
As for `Cc1c2c(cc3c1[nH]c1ccccc13)C=NCC2`, the figure is 95.5% (inactive); as for `COc1cc(OC)c(Cl)cc1N`, 104% (inactive).
`CS(=O)(=O)c1ccc(C(=O)Nc2ccc(Cl)c(-c3ccccn3)c2)c(Cl)c1`: the growth was 31.8% (inactive).
As for `Cc1cc([N+](=O)[O-])c(C)cc1N`, the figure is 105% (inactive); as for `COc1cnc2c(c1)C(=O)c1c-2n(CCCN2CCNCC2)c(=O)c2cc(Cl)ccc12`, -75.6% (active); as for `COc1cc(/C=C2\CN(C(=O)OC(C)(C)C)C/C(=C\c3ccc(O)c(OC)c3)C2=O)ccc1O`, 89.5% (inactive).
To `CCN1C(=O)C(C)C=C(C)C=C1C` (centres undefined) belongs 103% (inactive); to `COCc1nc(NS(=O)(=O)c2ccc(N)cc2)nc(C)c1Br`, 109% (inactive); to `O=c1c2cc(Br)cc(Br)c2nc(-c2ccc(Cl)cc2)n1/N=C\c1ccccc1F`, 73.3% (inactive).
As for `CCCCCCCCCCCCCC1=NC(C)(C)CN1C(C)C`, the figure is -53.5% (active).
Take `CCC(=O)OCc1ccc(OC)cc1`: the growth is 115% (inactive).
To `Fc1ccc(-c2cnc3nonc3n2)c(F)c1` belongs 84.8% (inactive); to `O=S(=O)(Nc1ccc2ccccc2c1)N1CCCCC1`, 61.3% (inactive); to `CCn1c(Cc2ccccc2Nc2c(Cl)cccc2Cl)nnc1SCC(=O)Nc1cccc(OC)c1`, 82.1% (inactive).
To `CCN(CC)CC(=O)Nc1c(C)ccc(N)c1C` belongs 102% (inactive).
To `C=C1C[C@@]2(C)C(CC[C@]3(C)C2CC=C2C4CC(C)(C)C[C@@H](OC(=O)/C(C)=C\C)[C@]4(C(=O)O)CC[C@]23C)C(C)(C)C1=O` (some centres undefined) belongs 50.4% (inactive); to `C=C1C(=O)O[C@H]2[C@H]1CC/C(COC(=O)NCc1cccc(OC)c1)=C\CC[C@@]1(C)O[C@@H]21`, 58.2% (inactive).
For `CCCCOc1nc2ccccc2cc1/C=C/c1cc(/C=C/c2cc3ccccc3nc2OCCCC)n(-c2ccccc2)n1`, the growth was 107% (inactive).
As for `CCCCc1nc(Cl)c(C2CC(c3ccc(S(N)(=O)=O)cc3)=NN2c2cc(Cl)cc(Cl)c2)[nH]1` (centres undefined), the growth was 49.4% (inactive).
To `O=C(N/N=C\c1cc(Br)ccc1O)c1ccncc1` belongs 35.4% (inactive); to `CC(C)C/C=C/C=C/C(=O)N[C@@H](CC(N)=O)C(=O)N[C@@H]1C(=O)N[C@H](c2ccc(O)cc2)C(=O)N[C@H](CCCN)C(=O)N[C@H]([C@@H](C)O)C(=O)N[C@H](c2ccc(O)cc2)C(=O)N[C@H](c2ccc(O)cc2)C(=O)N[C@H]([C@H](C)O)C(=O)N[C@H](Cc2ccccc2)C(=O)N[C@H](CCCN)C(=O)N[C@H](c2ccc(O[C@H]3O[C@@H](CO)[C@@H](O)[C@@H](O)[C@H]3O[C@@H]3O[C@H](CO)[C@H](O)[C@H](O)[C@@H]3O)cc2)C(=O)N[C@H]([C@H](C)O)C(=O)N[C@H](c2ccc(O)cc2)C(=O)NCC(=O)N[C@H](CC(C)C)C(=O)N[C@H](C)C(=O)N[C@H](c2ccc(O)c(Cl)c2)C(=O)O[C@@H]1C(N)=O`, 59.9% (inactive).
For the molecule `CN(C)c1ccc(/C=C\c2cccc[n+]2C)cc1`, the growth was 26.7% (inactive).
To `COC(=O)CSc1ccc(Cl)cc1` belongs 119% (inactive); to `S=C(S)Oc1cccc2cccnc12`, 109% (inactive); to `O=C1NN(C(=O)c2ccccc2)C(c2ccc(Cl)c(Cl)c2)=C/C1=C\c1ccccc1[N+](=O)[O-]`, 49% [6.75 µM] (inactive).
For `CCOC(=O)Nc1ccc2nc(Sc3ccc(Cl)cc3)sc2c1`, the growth was 54.4% (inactive).
As for `COc1cc(C2CC(c3cccc(Nc4ccnc5cc(Cl)ccc45)c3)=NN2C=O)cc(OC)c1OC` (centres undefined), the figure is 25.3% (inactive); as for `c1cn2cc(-c3ccc4ncn(C5CCCCC5)c4c3)nc(-c3ccc4c(c3)ncn4C3CCCCC3)c2n1`, -67% (active).
